{"source": "PubChem BioAssay AID1455", "about": "(National Center for Advancing Translational Sciences (NCATS), 2008)", "note": "Records with an inconclusive call do not appear. Entries that show only a call come without a potency. Active and inactive are the calls of the source. The call rests on the fitted dose curve; in most records, active means well fitted inhibition curve with a large enough effect; inconclusive means small, poorly fitted or top-dose-only effect; inactive means no such curve, though single readings can be large or run the other way.", "data": [{"target": "Ubiquitin carboxyl-terminal hydrolase 2 (Homo sapiens) (UniProt O75604)", "sequence (O75604 whole entry, looked up)": "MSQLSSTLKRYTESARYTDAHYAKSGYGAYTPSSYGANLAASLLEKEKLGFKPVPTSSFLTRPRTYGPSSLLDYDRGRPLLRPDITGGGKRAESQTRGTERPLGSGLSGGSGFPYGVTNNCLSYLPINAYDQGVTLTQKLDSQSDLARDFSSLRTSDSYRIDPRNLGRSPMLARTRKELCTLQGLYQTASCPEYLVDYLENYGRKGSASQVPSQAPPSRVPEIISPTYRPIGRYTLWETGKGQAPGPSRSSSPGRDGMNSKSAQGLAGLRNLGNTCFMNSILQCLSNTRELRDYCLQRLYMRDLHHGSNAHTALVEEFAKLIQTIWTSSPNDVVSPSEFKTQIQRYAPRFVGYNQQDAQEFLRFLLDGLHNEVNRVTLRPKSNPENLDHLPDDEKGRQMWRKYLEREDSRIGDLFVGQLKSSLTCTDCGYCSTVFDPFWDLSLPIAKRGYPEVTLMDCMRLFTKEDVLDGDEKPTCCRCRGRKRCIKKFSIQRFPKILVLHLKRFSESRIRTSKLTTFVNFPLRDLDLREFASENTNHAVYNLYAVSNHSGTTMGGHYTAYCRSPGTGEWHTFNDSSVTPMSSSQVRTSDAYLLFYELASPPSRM", "assay": "Confirmation Concentration-response Assay for Inhibitors of Ubiquitin-specific Protease USP2a", "conditions": "USP2 core, Ub-PLA2 coupled fluorescence, NBD C6-HPC; series mostly up to 38.3 µM", "text": "NIH Molecular Libraries Screening Centers Network [MLSCN] NIH Chemical Genomics Center [NCGC] MLSCN Grant: XO1-MH079852-01 PI Name: Nicholson, Ben. Progenra Inc, Malvern, PA NCGC Assay Overview: Homeostasis of cellular proteins is maintained through a combination of synthesis and degradation. The pathway that accounts for the majority of protein degradation is the ubiquitin-proteasomal pathway. Ubiquitin (Ub) is highly conserved in all cells and the generation of a multi-Ub chain typically targets proteins for degradation by the proteasome. However, ubiquitination is highly reversible and dynamic. Deubiquitination, the reverse process, is catalyzed through the action of enzymes referred to as isopeptidases or deubiquitinating enzymes (DUBs). This group of enzymes is collectively responsible for maintaining adequate pools of free ubiquitin and regulating the ubiquitination status of cellular proteins. The class of DUBs referred to as the ubiquitin-specific proteases (USP) family functions endoproteolytically to cleave Ub chains from a wide range of protein substrates. USP2a deubiquitinates fatty acid synthase (FASN) which has recently been identified as an emerging oncology target. To identify inhibitors of USP2a a cell-free assay was employed. […] The reporter enzyme chosen is phospholipase A2 (PLA2), which has an absolute requirement for a free amino terminus. Thus, fusion of a UBL to the N-terminus of PLA2 inactivates PLA2. When the UBL-PLA2 reporter enzyme is cleaved by USP2, the activated reporter can subsequently act on its substrate, which is the commercially available NBD C6-HPC (Invitrogen). Thus, this coupled assay gives a fluorescent read-out, which is generated through the cleavage of the PLA2 reporter enzyme. The assay, developed by Progenra, Inc. uses Ub-PLA2 and USP2a at near equal and low (nM) amounts and has been licensed for sale by LifeSensors, Inc. as the Ub-IsoPro1 kit.\nNCGC Assay Protocol Summary: The assay buffer, prepared fresh at the day of the assay, contains 20mM Tris-HCl pH 8.0, 2mM CaCl2, 2mM beta-Mercaptoethanol, 0.1% DMSO. 3ul of 40nM (20nM final) USP2 core, which is stored on ice, is dispensed into a medium-binding black solid Kalypsys 1,536 well plate using the Kalypsys dispenser. The assay plate is then pinned with 23nL compound with the Kalypsys pintool in columns 5-48. The controls are pinned as follows: column 1&2 two-fold dilutions of 2M NEM in duplicate; column 3 DMSO; column 4 2M NEM (final concentration […]). The assay plate is incubated at RT for 30min. Subsequently, 3uL of 40nM (20nM final) Ub-PLA2 and 40uM (20uM final) NBD C6-HPC (stored on ice and protected from light) were dispensed into the plate using the Kalypsys dispenser. Plates were read immediately (0 Hour) on an Envision (Perkin Elmer) plate reader using the following wavelengths Ex 460nm /Em 535nm. Then, the assay plates were incubated for 2.5 hours and read again on the Envision using the same settings Data were normalized to the to AC100 inhibition (NEM). Concentration-response curves were fitted to the normalized data and the concentration-response curves were then classified based on curve quality (r2), response magnitude and degree of measured activity. The time zero reading was used to flag fluorescence artifacts. Keywords: ubiquitination, deubiquitination, proteases, profluorescent, MLSMR, MLSCN, NIH Roadmap, qHTS, NCGC", "values": [{"smiles": "Cc1ccc(-n2nc3c(=O)n(CCCC(=O)NCCc4ccccc4Cl)nc(C)c3c2C)cc1", "Potency": "11.2 µM (active)"}, {"smiles": "COC(=O)c1c(NC(=O)CS(=O)(=O)c2ccc(C)cc2)sc2c1CCCCC2", "Potency": "inactive"}, {"smiles": "O=C(CCS(=O)(=O)c1ccccc1)N(Cc1cccnc1)c1nc2c(Cl)cccc2s1", "Potency": "inactive"}, {"smiles": "Cc1ccc(S(=O)(=O)Cc2nc(-c3ccc(C(=O)NCc4ccccc4F)cc3)oc2C)cc1", "Potency": "14.1 µM (active)"}, {"smiles": "Cc1ccc([C@H]2Nc3ccc(S(=O)(=O)Nc4cccc(Cl)c4C)cc3[C@H]3C=CC[C@H]32)cc1", "Potency": "7.94 µM (active)"}, {"smiles": "CCS(=O)(=O)c1nc(S(=O)(=O)c2ccc(C)cc2)c(NCC(C)C)s1", "Potency": "2.82 µM (active)"}, {"smiles": "CCc1ccc(C(=O)c2c(N)c(-c3nc(-c4ccc5c(c4)OCO5)cs3)c3ccccn23)cc1", "Potency": "inactive"}, {"smiles": "CCC(C)NC(=O)CSc1nc2cc3c(cc2c(=O)n1Cc1ccc(C(=O)NCCc2ccc(OC)c(OC)c2)cc1)OCO3", "note": "(centres undefined)", "Potency": "inactive"}, {"smiles": "CCCCCC(=O)N1c2ccccc2C(C)(c2ccccc2)CC1(C)C", "note": "(centres undefined)", "Potency": "12.6 µM (active)"}, {"smiles": "Cc1cc(C)c2nc(N(Cc3cccnc3)C(=O)CCS(=O)(=O)c3ccccc3)sc2c1", "Potency": "inactive"}, {"smiles": "COc1ccc(C(=O)/C=C/c2cn(CC(O)CN(CC(C)C)CC(C)C)c3ccccc23)cc1OC", "note": "(centres undefined)", "Potency": "12.6 µM (active)"}, {"smiles": "Oc1c(C(Nc2ccccn2)c2ccccc2F)ccc2cccnc12", "note": "(centres undefined)", "Potency": "inactive"}, {"smiles": "CCOC(=O)C1CCCN(c2c(C(=O)c3ccc(C)cc3)cnc3ccc(OCC)cc23)C1", "note": "(centres undefined)", "Potency": "3.16 µM (active)"}, {"smiles": "COc1ccc(Cl)cc1NC(=O)CSc1nc(=O)[nH]c2c1CCC2", "Potency": "inactive"}]}]}
